# Measurements taken from the supplement of paper PMC11732987, “Enantioselective OTUD7B fragment discovery through chemoproteomics screening and high-throughput optimisation” (Communications Chemistry, 2025).
# Unmarked numbers belong to inactive results.
# Assays:
# Assay in all cases: log2 ratio of Biotin-Ahx-Ub-VS probe labelling (fragment/DMSO); higher = less target engagement (more negative = stronger competition), active = hit call of the paper (q ≤ 0.05, log2 ratio ≤ -1)
# Conditions in all cases: compound concentration: 200 uM; treatment time: 3 h
# OTUD6B = molecular target: T1, OTUD6B (UniProt Q8N6M0)
# T1 sequence (whole entry): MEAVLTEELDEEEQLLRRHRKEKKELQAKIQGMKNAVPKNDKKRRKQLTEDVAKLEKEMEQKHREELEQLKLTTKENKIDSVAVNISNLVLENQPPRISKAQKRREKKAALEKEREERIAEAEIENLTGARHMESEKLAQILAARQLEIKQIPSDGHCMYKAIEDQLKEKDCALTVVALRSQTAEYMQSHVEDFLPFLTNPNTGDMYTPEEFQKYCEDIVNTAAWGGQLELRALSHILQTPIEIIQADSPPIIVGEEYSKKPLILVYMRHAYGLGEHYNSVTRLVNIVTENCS
# In short: (§1)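 HEK293T lysate (495 µg per sample, in Tris/CHAPS/IGEPAL buffer with protease inhibitors) was exposed in triplicate for 3 h to fragment at 200 µM or to vehicle, then to Biotin-Ahx-Ub-VS at 0.5 µM final for 1 h. Labelled DUBs were enriched on NeutrAvidin, digested with LysC and trypsin, and analysed by diaPASEF LC-MS/MS. Spectronaut label-free quantities were normalised to the global median, and values are average log2 ratios of fragment over vehicle from an unpaired t-test. Only proteins with ≥2 unique peptides were used.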
# OTUD7B = molecular target: T2, OTUD7B (UniProt Q6GQQ9)
# T2 sequence (whole entry): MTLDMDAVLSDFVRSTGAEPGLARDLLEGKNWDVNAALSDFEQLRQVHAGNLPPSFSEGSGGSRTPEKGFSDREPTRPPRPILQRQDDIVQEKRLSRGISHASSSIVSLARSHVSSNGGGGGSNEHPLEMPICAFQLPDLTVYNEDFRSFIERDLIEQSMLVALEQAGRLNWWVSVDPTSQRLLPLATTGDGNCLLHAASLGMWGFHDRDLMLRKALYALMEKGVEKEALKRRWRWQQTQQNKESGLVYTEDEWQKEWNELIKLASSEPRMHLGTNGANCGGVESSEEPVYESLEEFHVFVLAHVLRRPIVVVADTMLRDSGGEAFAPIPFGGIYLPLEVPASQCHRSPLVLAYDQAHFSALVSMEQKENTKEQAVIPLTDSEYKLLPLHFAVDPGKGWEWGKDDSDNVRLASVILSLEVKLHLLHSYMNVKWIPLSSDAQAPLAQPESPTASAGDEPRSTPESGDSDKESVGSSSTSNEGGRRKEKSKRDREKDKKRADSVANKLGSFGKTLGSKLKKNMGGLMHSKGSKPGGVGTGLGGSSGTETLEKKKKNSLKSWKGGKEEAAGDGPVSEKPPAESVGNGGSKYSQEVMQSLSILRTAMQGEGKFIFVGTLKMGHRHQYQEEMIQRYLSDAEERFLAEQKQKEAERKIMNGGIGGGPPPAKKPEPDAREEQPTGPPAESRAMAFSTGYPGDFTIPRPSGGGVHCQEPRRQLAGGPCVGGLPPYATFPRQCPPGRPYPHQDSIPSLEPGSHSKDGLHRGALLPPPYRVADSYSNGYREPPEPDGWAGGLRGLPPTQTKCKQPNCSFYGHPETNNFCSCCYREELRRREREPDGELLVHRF
# In short: as §1
# PRPF8 = PRPF8 (UniProt Q6P2Q9)
# In short: as §1
# PSMD7 = molecular target: T3, PSMD7 (UniProt P51665)
# T3 sequence (whole entry): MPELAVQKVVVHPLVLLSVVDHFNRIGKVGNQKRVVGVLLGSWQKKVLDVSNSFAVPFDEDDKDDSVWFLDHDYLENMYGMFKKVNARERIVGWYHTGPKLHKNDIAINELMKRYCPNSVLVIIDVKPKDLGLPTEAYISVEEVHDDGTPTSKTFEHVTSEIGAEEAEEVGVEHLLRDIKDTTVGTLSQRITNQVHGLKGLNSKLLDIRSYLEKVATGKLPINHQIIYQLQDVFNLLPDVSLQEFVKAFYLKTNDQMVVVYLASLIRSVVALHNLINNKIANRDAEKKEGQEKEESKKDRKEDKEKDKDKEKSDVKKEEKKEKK
# In short: as §1
# UCHL1 = UCHL1 (UniProt P09936)
# Chain of UCHL1 (P09936 whole entry, looked up): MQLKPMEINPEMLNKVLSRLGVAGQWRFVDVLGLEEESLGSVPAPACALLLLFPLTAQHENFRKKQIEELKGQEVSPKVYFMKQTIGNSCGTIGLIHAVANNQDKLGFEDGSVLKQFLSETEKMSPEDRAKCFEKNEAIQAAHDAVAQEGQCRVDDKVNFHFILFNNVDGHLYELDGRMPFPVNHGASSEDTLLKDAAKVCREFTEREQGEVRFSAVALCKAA
# In short: as §1
# UCHL3 = molecular target: T4, UCHL3 (UniProt P15374)
# T4 sequence (whole entry): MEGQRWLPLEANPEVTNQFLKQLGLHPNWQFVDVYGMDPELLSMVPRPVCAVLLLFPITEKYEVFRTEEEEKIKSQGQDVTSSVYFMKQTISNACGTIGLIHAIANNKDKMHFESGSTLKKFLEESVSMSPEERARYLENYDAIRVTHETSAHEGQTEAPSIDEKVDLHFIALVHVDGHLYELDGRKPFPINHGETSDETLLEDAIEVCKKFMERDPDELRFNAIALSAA
# In short: as §1
# UCHL5 = molecular target: T5, UCHL5 (UniProt Q9Y5K5)
# T5 sequence (whole entry): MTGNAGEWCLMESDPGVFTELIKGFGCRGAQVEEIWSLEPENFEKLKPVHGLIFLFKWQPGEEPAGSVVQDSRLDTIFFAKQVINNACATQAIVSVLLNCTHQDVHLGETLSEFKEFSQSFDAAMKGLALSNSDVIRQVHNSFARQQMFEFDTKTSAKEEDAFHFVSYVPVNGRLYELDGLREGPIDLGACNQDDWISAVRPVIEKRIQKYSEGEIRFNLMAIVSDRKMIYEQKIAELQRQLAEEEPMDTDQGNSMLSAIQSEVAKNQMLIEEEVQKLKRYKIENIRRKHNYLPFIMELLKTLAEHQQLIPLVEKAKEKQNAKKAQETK
# In short: as §1
# USP10 = USP10 (UniProt Q14694)
# Chain of USP10 (Q14694 whole entry): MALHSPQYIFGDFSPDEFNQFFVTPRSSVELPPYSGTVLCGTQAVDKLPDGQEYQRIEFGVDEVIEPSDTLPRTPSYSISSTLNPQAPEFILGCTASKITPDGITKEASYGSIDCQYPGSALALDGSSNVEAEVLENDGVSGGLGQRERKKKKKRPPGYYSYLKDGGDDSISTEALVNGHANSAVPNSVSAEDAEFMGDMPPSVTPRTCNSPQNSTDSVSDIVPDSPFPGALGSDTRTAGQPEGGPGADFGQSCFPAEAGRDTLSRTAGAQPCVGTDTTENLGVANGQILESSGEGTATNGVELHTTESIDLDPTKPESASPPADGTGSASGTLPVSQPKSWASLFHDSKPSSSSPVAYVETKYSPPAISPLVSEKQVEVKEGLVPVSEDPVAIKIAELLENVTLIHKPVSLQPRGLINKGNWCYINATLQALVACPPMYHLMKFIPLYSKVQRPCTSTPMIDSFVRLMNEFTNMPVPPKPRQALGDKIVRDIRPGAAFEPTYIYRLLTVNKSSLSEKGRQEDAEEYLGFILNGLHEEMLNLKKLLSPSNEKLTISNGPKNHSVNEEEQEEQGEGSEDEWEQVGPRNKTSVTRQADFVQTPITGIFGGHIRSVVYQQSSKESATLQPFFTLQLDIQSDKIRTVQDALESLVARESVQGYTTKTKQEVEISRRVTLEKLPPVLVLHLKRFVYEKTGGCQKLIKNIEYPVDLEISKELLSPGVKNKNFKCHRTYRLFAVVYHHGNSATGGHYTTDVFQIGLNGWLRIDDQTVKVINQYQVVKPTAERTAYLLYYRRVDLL
# In short: as §1
# USP15 = molecular target: T6, USP15 (UniProt Q9Y4E8)
# T6 sequence (whole entry): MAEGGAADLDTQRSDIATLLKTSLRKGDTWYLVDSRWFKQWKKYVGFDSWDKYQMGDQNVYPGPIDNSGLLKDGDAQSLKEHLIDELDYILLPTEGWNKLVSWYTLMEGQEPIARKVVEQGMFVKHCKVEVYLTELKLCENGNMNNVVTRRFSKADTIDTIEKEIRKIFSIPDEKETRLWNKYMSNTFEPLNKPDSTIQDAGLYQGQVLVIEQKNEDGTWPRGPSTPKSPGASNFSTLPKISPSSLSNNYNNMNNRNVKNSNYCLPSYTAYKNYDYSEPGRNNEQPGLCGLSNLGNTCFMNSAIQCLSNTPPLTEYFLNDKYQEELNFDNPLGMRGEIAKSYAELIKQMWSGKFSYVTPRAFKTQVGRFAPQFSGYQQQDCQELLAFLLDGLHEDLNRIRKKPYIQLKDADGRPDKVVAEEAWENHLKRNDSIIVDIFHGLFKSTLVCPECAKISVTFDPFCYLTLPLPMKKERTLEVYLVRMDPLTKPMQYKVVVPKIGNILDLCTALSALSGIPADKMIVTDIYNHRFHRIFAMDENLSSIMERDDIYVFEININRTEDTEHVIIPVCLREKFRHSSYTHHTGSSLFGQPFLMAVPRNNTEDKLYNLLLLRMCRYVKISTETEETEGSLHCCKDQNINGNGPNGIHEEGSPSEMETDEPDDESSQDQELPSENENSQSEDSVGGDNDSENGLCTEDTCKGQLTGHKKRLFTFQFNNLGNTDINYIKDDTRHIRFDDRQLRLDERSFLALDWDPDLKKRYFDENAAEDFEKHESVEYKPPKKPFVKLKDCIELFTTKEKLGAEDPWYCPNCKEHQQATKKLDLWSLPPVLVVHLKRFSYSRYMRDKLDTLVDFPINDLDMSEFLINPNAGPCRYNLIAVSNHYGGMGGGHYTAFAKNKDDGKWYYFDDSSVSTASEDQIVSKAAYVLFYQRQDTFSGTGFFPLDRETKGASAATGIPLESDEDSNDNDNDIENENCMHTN
# In short: as §1
# USP16 = USP16 (UniProt Q9Y5T5)
# Chain of USP16 (Q9Y5T5 whole entry, looked up): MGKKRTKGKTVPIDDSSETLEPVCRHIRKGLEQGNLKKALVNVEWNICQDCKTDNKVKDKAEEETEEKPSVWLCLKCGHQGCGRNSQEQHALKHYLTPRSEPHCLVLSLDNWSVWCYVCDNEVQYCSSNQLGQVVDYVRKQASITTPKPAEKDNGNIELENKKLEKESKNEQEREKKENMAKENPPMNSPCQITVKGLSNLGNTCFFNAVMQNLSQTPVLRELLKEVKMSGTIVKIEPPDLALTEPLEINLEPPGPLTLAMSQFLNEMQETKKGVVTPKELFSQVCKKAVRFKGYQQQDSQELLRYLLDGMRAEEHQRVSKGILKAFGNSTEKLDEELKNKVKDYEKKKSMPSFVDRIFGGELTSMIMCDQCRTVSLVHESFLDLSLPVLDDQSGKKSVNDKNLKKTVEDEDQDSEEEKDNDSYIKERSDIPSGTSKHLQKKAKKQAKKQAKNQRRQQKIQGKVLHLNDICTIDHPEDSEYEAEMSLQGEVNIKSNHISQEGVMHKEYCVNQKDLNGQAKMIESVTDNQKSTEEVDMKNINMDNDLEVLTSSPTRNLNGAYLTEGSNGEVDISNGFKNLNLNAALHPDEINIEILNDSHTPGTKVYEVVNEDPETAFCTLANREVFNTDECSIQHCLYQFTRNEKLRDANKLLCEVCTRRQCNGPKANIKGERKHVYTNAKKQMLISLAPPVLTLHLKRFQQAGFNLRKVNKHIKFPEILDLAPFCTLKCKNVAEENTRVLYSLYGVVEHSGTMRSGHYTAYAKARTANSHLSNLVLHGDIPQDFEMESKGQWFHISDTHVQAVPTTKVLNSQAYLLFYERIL
# In short: as §1
structure (smiles),measurement,setting,value
N#Cc1cnn(-c2ccccc2)c1NC(=O)CCl,log2 ratio of Biotin-Ahx-Ub-VS probe labelling,OTUD6B,-0.394
same,log2 ratio of Biotin-Ahx-Ub-VS probe labelling,OTUD7B,-1.83 (active)
same,log2 ratio of Biotin-Ahx-Ub-VS probe labelling,PRPF8,-0.0739
same,log2 ratio of Biotin-Ahx-Ub-VS probe labelling,PSMD7,-0.397
same,log2 ratio of Biotin-Ahx-Ub-VS probe labelling,UCHL1,-1.35 (active)
same,log2 ratio of Biotin-Ahx-Ub-VS probe labelling,UCHL3,0.168
same,log2 ratio of Biotin-Ahx-Ub-VS probe labelling,UCHL5,-0.235
same,log2 ratio of Biotin-Ahx-Ub-VS probe labelling,USP10,-0.0214
same,log2 ratio of Biotin-Ahx-Ub-VS probe labelling,USP15,-0.516
same,log2 ratio of Biotin-Ahx-Ub-VS probe labelling,USP16,-0.0136
